# HPGD inh: blocks human HPGD enzyme activity; 150,000 compounds, 4.3% hits; Potency, µM, most hits filed as inhibitors; AID 894; purified HPGD, NADH fluorescence kinetic, PGE2 substrate; active = well fitted inhibition curve with a large enough effect, not every such curve was filed as active; inconclusive = small, poorly fitted or top-dose-only effect, or another doubt; inactive = no such curve, though single readings can be large or run the other way
#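 20 nM HPGD preincubated 15 min at room temperature with compound in 50 mM Tris-HCl pH 8, 0.01% Tween 20. Started with 1 mM NAD+ and 30 uM prostaglandin E2; NADH fluorescence (360/450 nm) read 5 times over 30-s intervals, last minus first.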
# ALDH1A1 inh: blocks purified human ALDH1A1 activity; P00352; Purified ALDH1A1, NADH fluorescence, propionaldehyde substrate; Potency, µM (highest dose often 75.3 µM), usual class: inhibitors; 220,000 compounds, 7.3% hits; AID 1030; active = well fitted inhibition curve with a large enough effect, not every such curve was filed as active; inconclusive = small, poorly fitted or top-dose-only effect, or another doubt; inactive = no such curve, though single readings can be large or run the other way
# Target sequence (P00352 whole entry, looked up): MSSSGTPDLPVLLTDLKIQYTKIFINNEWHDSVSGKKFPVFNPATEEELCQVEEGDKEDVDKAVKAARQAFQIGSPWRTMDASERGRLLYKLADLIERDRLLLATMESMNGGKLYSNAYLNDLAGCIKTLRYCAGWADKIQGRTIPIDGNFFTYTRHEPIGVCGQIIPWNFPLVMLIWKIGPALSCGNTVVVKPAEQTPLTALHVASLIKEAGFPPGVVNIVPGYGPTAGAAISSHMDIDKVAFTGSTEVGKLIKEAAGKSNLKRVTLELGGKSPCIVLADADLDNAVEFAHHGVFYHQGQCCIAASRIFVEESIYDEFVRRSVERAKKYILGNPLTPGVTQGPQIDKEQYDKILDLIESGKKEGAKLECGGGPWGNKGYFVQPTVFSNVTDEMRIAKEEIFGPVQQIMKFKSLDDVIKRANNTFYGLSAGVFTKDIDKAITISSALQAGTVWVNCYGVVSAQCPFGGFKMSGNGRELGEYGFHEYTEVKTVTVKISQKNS
# Tau FP inhib: tau fibrillization inhibition (FP); P10636; K18 P301L tau heparin fibrillization, Alexa594 FP, 6 h; Potency, µM (titrated, usually from 57.7 µM), actives largely listed as inhibitors; 280,000 compounds, 0.39% hits; AID 1468; note: nearly all actives have a fitted effect of over 55% in size
# Target sequence (P10636 561-689 P618L limits assumed): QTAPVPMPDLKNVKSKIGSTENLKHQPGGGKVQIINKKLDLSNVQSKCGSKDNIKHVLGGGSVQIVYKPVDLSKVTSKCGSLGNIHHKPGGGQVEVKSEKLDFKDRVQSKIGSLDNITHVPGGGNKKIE
#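 Quantitative HTS format: compounds meet 15 uM recombinant K18 P301L tau and Alexa 594-tau tracer in 100 mM sodium acetate pH 7; 20 uM heparin triggers fibrillization at 37 C over 6 hr; FP gives the signal.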
# NPSR antagonist: blocks cAMP signaling of the human neuropeptide S receptor | Q6W5P4 | 220,000 compounds, 1% hits | CHO-NPSR cells, cAMP TR-FRET, antagonist mode | Potency, µM (series often up to 38.3 µM), hits mostly inhibitors; note: nearly all actives have a fitted effect of over 50% in size
# Tau fluor cs: counter-screen for tau fibril formation inhibitors; tau K18 P301L Alexa594 fluorescence, heparin fibrillization; Potency, µM (doses to about 57.7 µM); 280,000 compounds, 0.93% hits; AID 1463; note: nearly all actives have a fitted effect of over 55% in size
#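 Human K18 P301L tau (15 uM unlabeled plus 0.24 uM Alexa 594-labeled, final) in 100 mM sodium acetate pH 7 was mixed with compound and 20 uM heparin and incubated 6 hr at 37 C.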
# Tau fibril ThT: blocks human tau fibril formation measured by thioflavin T; P10636; AID 1460; Potency, µM (doses to about 57.4 µM), most hits filed as inhibitors; recombinant tau K18 P301L (four-repeat tau fragment), heparin-induced fibrillization, ThT fluorescence; 270,000 compounds, 2.1% hits; note: nearly all actives have a fitted effect of over 55% in size
#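 Heparin-induced (20 uM) aggregation of recombinant human K18 P301L tau, 15 uM unlabeled with 0.24 uM labeled, pH 7 acetate buffer, 6 hr at 37 C with compound. Fibrils quantified by 30 uM ThT fluorescence after 1 hr ambient incubation.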
# Hits are given with their value; . = inactive; ? = inconclusive; / = no result shown; [ ] = dose if it differs, or a comment. An excerpt weighted towards active compounds, which were near 9.5% of everything screened. Unless noted, calls come from the whole dose curve; as a rule, active = well fitted curve in the direction sought with a large enough effect; inconclusive = small, poorly fitted or top-dose-only effect, or another doubt; inactive = no such curve, though single readings can be large; an effect the other way counts as inactive or inconclusive.
SMILES,HPGD inh,ALDH1A1 inh,Tau FP inhib,NPSR antagonist,Tau fluor cs,Tau fibril ThT
CCn1cc(C(=O)OCC(=O)NCc2ccccc2Cl)c(=O)c2ccc(C)nc21,/,?,.,.,.,.
CS(=O)(=O)N(CC(=O)NCc1ccco1)c1ccc(OCc2ccccc2)cc1,/,19µM,.,.,.,.
O=C(c1cn[nH]c1)c1cc(F)ccc1O,.,?,.,.,.,.
CC(C)Sc1nc2sc3c(c2c(=O)n1Cc1ccccc1)CCCC3,/,/,.,/,.,.
Cc1ncsc1C(=O)N1N=C2/C(=C/c3ccccc3)CCCC2C1c1ccccc1 (stereo unspecified),?,?,.,?,.,.
CCOc1ccc(NC(=O)c2c(NCc3ccc(C)o3)sc3c2CCCCC3)cc1,/,/,?,/,.,22µM
O=C(C1=C[C@H](C2CCCCC2)C[C@H](OCCCCO)O1)N1CCN(Cc2ccccc2)CC1,/,14µM,.,.,.,?
O=C(CN1CCCC1)Nc1ccc([N+](=O)[O-])cc1,/,.,.,.,.,.
CCNC(=S)Nc1cc(-c2ccc(Cl)cc2)[nH]n1,/,1.3µM,.,.,.,?
O=C(CSc1nnc2scc(-c3ccccc3)n12)Nc1nsc(-c2ccccc2)n1,?,?,.,.,.,.
COc1ccc(CNC(=O)CN(Cc2ccc(Cl)cc2)S(=O)(=O)c2ccccc2)cc1,.,2.2µM,.,.,.,.
COc1ccc(NC(=O)C(c2ccccc2)N2CCN(c3ccccn3)CC2)cc1Cl (stereo unspecified),/,8.91µM,.,.,.,.
CCN(Cc1ccccc1)C(=O)/C=C/c1ccccc1[N+](=O)[O-],/,?,.,.,.,.
CC1CCC(C(C)C)C(OC(=O)COC(=O)c2ccc(=O)[nH]c2)C1 (stereo unspecified),.,.,.,.,.,.
CC(=O)c1ccc(NC(=S)NNC(=O)NC2CCCCC2)cc1,/,1µM,.,.,.,.
CCOc1ccc(NC(=S)Nc2cccc3cnccc23)cc1,.,32µM,.,.,.,?
Cc1cc(C)c(NC(=O)NC(=O)C(Cl)(Cl)Cl)c(C)c1,/,.,.,.,.,.
CCCc1cc(=O)[nH]c(SCc2cc(C(=O)OC)c(C)o2)n1,15.8µM,.,.,.,.,.
O=C(Nc1cccc(NC(=O)C2CCCO2)c1)c1ccco1 (stereo unspecified),/,.,.,.,.,.
CN1CCN(C(=O)c2cc3nc(-c4ccccc4)cc(C(F)(F)F)n3n2)CC1,10µM,.,.,.,.,.
CCCCN(CC)CCNC(=O)C1CCN(c2nnc(C)c3c(C)n(-c4ccc(C)cc4)nc23)CC1,/,/,.,/,.,.
CCOC(=O)c1c(N)sc2c1CCSC2,.,13µM,.,.,?,25µM
Cc1cc(C)n2c(SCC(=O)Nc3ccccc3)nnc2n1,.,.,.,.,.,.
COc1cc(/C=N/NC(=O)CSc2cc(C)c(Br)cc2C)ccc1O,.,.,.,.,25µM[quencher],?
CCOc1ccc(N2C(=O)CC(NC3CCCCNC3=O)C2=O)cc1 (stereo unspecified),.,20µM,.,.,.,.
SMILES,HPGD inh,ALDH1A1 inh,Tau FP inhib,NPSR antagonist,Tau fluor cs,Tau fibril ThT
CCOc1ccc(NC(=O)CC2Nc3cccc4cccc(c34)NC2=O)cc1 (stereo unspecified),/,/,.,/,15.8µM[quencher],14.1µM
O=C(/C=C/c1ccc2c(c1)OCO2)Nc1c(C(=O)O)[nH]c2ccccc12,16µM,?,.,.,.,13µM
O=C(O)CN1CCCC1=Nc1ccccc1,.,89µM,.,.,.,.
COc1cc(CNc2cccc(C(=O)O)c2)cc(Br)c1OCC(=O)NC(C)(C)C,?,.,.,.,.,?
CC1=CC=CN2C1=NC(=O)CC2(C)C(=O)N(CC(=O)NC1CCCC1)c1cc(C)cc(C)c1 (stereo unspecified),/,?,.,.,.,.
Cn1c(/C=C(\C#N)C(N)=S)ccc1-c1ccc(Br)cc1,/,?,.,.,.,1µM
O=C(O)c1ccccc1SC1CC(=O)N(c2ccccc2)C1=O (stereo unspecified),.,2.5µM,.,.,.,.
COc1ccc(NC(=O)Cn2c(=O)oc3cc(S(=O)(=O)NC4CCCC4)ccc32)cc1OC,/,/,.,/,.,.
Cn1c(NC(=O)/C=C/c2ccco2)cc(=O)n(C)c1=O,.,?,.,.,.,?
CC1CC(C)CN(C(=O)COC(=O)CCc2nc3ccccc3c(=O)[nH]2)C1 (stereo unspecified),.,3.5µM,.,.,.,.
O=C(Cn1c(-c2ccccc2)noc1=O)Nc1ccc(N2CCCCCC2)cc1,.,?,?,.,14µM[quencher],.
O=C(CNC1CCCCCC1)Nc1ccccc1N1CCCCC1,.,.,.,?,.,.
CC1(C)Oc2ccc(C(=O)N3CCCC3)cc2N(CC(=O)NCc2ccccc2)C1=O,.,.,.,.,.,.
COc1cc2nc3c(c([Si](C)(C)C(C)(C)C)c2cc1OC)Cn1c-3cccc1=O,?,?,.,/,.,?
COC(=O)c1ccc(-c2noc(CN(C)CCC3CCCCO3)n2)cc1 (stereo unspecified),/,8.9µM,.,?,.,11µM
Cc1cccc(N2CCN(S(=O)(=O)c3ccc4oc(=O)c5ncn(C)c5c4c3)CC2)c1C,/,/,.,/,.,.
Cc1coc(C)c1C(=O)CC1(O)C(=O)N(CCc2ccccc2)c2ccccc21 (stereo unspecified),?,4.5µM,.,.,.,?
Cc1ccsc1C1Nc2ccccc2C(=O)N1O (stereo unspecified),18µM,.,.,.,.,.
Cc1c(N=Cc2ccncc2)c(=O)n(-c2ccccc2)n1C,.,?,.,.,.,.
Cn1c(=O)c2c(nc(Sc3ncnn3CC(=O)NC3CCCCC3)n2C)n(C)c1=O,/,/,.,.,.,/
COc1ccc(-c2[nH]c(-c3ccccc3)nc2SCC(=O)Nc2ccc3c(c2)OCO3)cc1,/,/,.,/,13µM[quencher],?
CN(C)S(=O)(=O)c1ccc(Cl)c(NC(=O)c2ccncc2)c1,.,11µM,.,.,.,.
CCNC(=O)NC(=O)CSc1nc2ccccc2n1CCOC,/,.,.,.,.,.
O=c1[nH]ncc(N2CCCCCC2)c1Cl,/,10µM,.,.,.,.
COC(=O)c1cccc(-n2c(CCC(=O)O)ccc2-c2cccs2)c1,/,4µM,.,.,.,?
COC1=C/C(=C/c2c(N)n3c(nc2=O)sc2cc(S(C)(=O)=O)ccc23)C=CC1=O,/,/,.,.[7.67 µM],.,?
COc1ccc(-n2cnnc2SCC(=O)c2ccc(S(=O)(=O)N3CCOCC3)cc2)cc1,.,1.4µM,.,.,.,.
